Compound activity deposited in PubChem by several laboratories.
Bim-Mcl-1 = inhibitors of Bim-Mcl-1 interaction, human; Q07820; Bead-based flow cytometry, Bim peptide-Mcl-1 binding; inhibition, % at 10 µM; 0.1% of 190,000 active; in the data active = inhibition above about 40%;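 note: 0% = no compound tracer wells and 100% = peptide blocker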
Target sequence (Q07820 whole entry, looked up): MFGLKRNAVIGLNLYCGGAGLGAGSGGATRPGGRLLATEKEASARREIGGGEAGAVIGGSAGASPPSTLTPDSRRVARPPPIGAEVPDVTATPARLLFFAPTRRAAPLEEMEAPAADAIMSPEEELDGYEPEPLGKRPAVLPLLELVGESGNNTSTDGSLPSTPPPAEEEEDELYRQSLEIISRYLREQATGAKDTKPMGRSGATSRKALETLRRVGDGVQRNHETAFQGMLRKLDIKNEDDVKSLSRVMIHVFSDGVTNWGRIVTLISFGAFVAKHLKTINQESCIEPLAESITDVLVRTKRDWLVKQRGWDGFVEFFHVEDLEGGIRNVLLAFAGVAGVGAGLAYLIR
Mcl1 Bid PPI = disrupts binding of human Mcl-1 to Bid peptide. 0.97% of 220,000 active. AID 1021. Q07820. TR-FRET Mcl-1/Bid-Dy647 peptide binding, 1536-well. inhibition, % at 21.7 µM;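 active = compounds that cut the binding signal by more than half at the single screening dose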;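 note: His-tagged Mcl-1 with europium anti-His antibody binding Bid BH3 peptide; 0% = Mcl-1 plus peptide wells and 100% = peptide-only wells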
Mcl1-Noxa inh = Mcl-1/Noxa interaction inhibition; Q07820; TR-FRET Mcl-1/Noxa peptide binding, 2 h; inhibition, % at 21.7 µM; 1.5% of 220,000 active; AID 1022;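 active = compounds that cut the protein-peptide binding signal by more than 50% relative to plate controls in a single-dose test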;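 note: His-tagged Mcl-1 with rhodamine Noxa BH3 peptide and terbium anti-His antibody; 0% = Mcl-1 plus Noxa peptide wells and 100% = peptide-only wells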
GLD-1 RNA inh = GLD-1-TGE RNA interaction inhibition (C. elegans); 0.44% of 320,000 active; inhibition, % at 5.96 µM; Q17339; AID 2280; purified GLD-1 + fluorescein TGE RNA, fluorescence polarization;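 active = percent inhibition above a per-plate cutoff, the plate mean of test compounds plus 3 SD, cut at about 30% in these data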;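 note: 0% = DMSO wells with GLD-1 and probe and 100% = wells lacking GLD-1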
MCL1 BIM primary = disrupts human MCL1 binding to BIM-BH3 peptide; Q07820; GST-MCL1 / FITC-Bim-BH3 fluorescence polarization; inhibition, % at 10.9 µM; 0.68% of 320,000 active; AID 2057;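 active = inhibition above the mean inhibition of all tested compounds plus 3 SD, set per campaign, cut at about 40% in these data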;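 note: 0% = DMSO wells and 100% = unlabeled Bim-BH3 peptide control; higher means more loss of mP so more displacement of Bim peptide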
Bcl-xL primary = blocks human Bcl-xL binding to Bim BH3 peptide; Q07817; GST-Bcl-xL / FITC-Bim BH3 peptide fluorescence polarization; inhibition, % at 10.9 µM; 0.7% of 320,000 active; AID 2129;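 active = inhibition above the mean of all tested compounds plus 3 SD, cutoff set per campaign, cut at about 30% in these data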;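 note: 0% = DMSO wells and 100% = unlabeled Bim-BH3 peptide competitor; inhibitors lower millipolarization by displacing the labeled peptide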
* = called active by the depositor; . = no result given. This is a sample that favours compounds with a hit; in the whole collection about 2.3% have one here.

SMILES	Bim-Mcl-1	Mcl1 Bid PPI	Mcl1-Noxa inh	GLD-1 RNA inh	MCL1 BIM primary	Bcl-xL primary
S=C(Nc1ccc2nsnc2c1)N1CCCCCC1	-2.0	-48.6	7.0	17.9	30.1	32.3*
CC(=O)c1cccc(S(=O)(=O)Nc2cc(C(F)(F)F)ccc2N2CCOCC2)c1	.	.	.	8.0	3.3	5.3
CC(C(=O)NC1CCCC1)N(Cc1ccco1)C(=O)c1snc(C(=O)NC2CCCC2)c1N (stereo not given)	-3.0	37.2	90.3*	2.1	-3.2	2.6
O=C(c1cccc(Cl)c1)N1CCN(Cc2ccccc2F)CC1	-2.0	69.3*	28.7	6.6	0.5	4.8
Cc1ccc(NC(=O)c2cc(-c3ccco3)nc3ccccc23)cc1S(=O)(=O)N1CCOCC1	1.0	-39.6	66.3*	4.5	13.8	4.2
Clc1ccc(NCc2cccnc2)cc1	.	.	.	1.2	-2.9	2.9
O=C(CN1C(=O)NC(Cc2c[nH]c3ccccc23)C1=O)NCCc1ccccc1 (stereo not given)	.	.	.	-12.3	3.8	0.9
N#CCC(=O)Nn1c(=S)[nH]c2ccccc2c1=O	0.0	-48.4	31.4	-5.7	12.3	9.3
O=C(N=Nc1c(O)[nH]c2ccc(Br)cc12)c1cc(-c2cccs2)nc2ccccc12	-2.0	75.2*	68.2*	.	.	.
CCN(CCNC(=O)CN1CCN(Cc2ccc(Cl)cc2)C1=O)c1ccccc1	0.0	87.4*	-20.4	-11.0	1.1	2.1
CCOc1ccc(NC(=O)CSc2nc3ccsc3c(=O)n2CCC(=O)O)cc1	.	.	.	1.8	-3.2	-0.4
Cc1onc(-c2ccccc2)c1C(=O)NCC(=O)Nc1cc(Cl)ccc1Cl	.	.	.	1.4	.	.
Cc1cc(CNC(=O)c2cc(COc3ccc(F)c(F)c3)on2)nn1C	.	.	.	8.9	-1.6	3.5
O=C(Nc1cccc(-c2cn3cccnc3n2)c1)c1ccc2c(c1)OCO2	-1.0	41.2	57.0*	2.8	0.6	4.0
Cn1c2ccccc2c(=O)c2c(=O)n(C3CCCCCC3)c(C3CCCCC3)nc21	-3.0	88.8*	-29.7	.	.	.
Cn1c(O)c(N=NC(=O)c2cc(-c3cccs3)nc3ccccc23)c2ccccc21	-2.0	7.1	11.2	-3.0	3.4	6.8
Cc1onc(-c2ccccc2)c1C(=O)OCC(=O)N(CC(C)C)c1c(N)n(Cc2ccccc2)c(=O)[nH]c1=O	.	.	.	3.7	1.4	2.5
O=C1CCCC2=C1C(c1ccccc1)C1C(=O)c3ccccc3C1=N2 (stereo not given)	0.0	-68.0	58.3*	-2.1	8.5	4.3
Cc1c(NC(=O)c2cc(-c3ccccc3)nc3ccccc23)c(=O)n(-c2ccccc2)n1C	.	.	.	2.6	.	.
O=C(NCc1ccccc1)C(=O)Nc1nc(C23CC4CC(CC(C4)C2)C3)cs1	83.0*	-49.2	-55.6	-6.0	6.3	-1.3
COc1ccc(N2CCN(C(=O)CN(c3cccc(OC)c3)S(=O)(=O)c3ccccc3)CC2)cc1	.	.	.	-0.2	8.0	7.6
O=C(NCc1nc2ncc(Br)cc2[nH]1)c1ccccc1	-1.0	73.4*	5.9	3.0	13.3	12.3
Cc1cccc(C)c1NC(=O)C1c2ccccc2Oc2ccccc21	-4.0	81.0*	17.2	6.5	-6.5	1.3
FC(F)(F)c1ccc(/C=N/N2CCN(Cc3cccc4ccccc34)CC2)cc1	0.0	-71.4	-5.0	0.6	1.1	-2.3
OCCCNC(=S)Nc1ccc2nc(-c3ccccn3)c(-c3ccccn3)nc2c1	2.0	-54.3	13.0	30.5	43.4*	45.7*
SMILES	Bim-Mcl-1	Mcl1 Bid PPI	Mcl1-Noxa inh	GLD-1 RNA inh	MCL1 BIM primary	Bcl-xL primary
CC(=O)C1=C(C)Nc2ncnn2C1c1ccc(O)cc1 (stereo not given)	.	.	.	-0.7	-7.1	1.2
Cc1ccc(C(=O)C[n+]2cccc3cc(C)ccc32)cc1	2.0	-12.9	26.7	-19.1	8.6	14.1
COc1ccc(NC(=O)CCNS(=O)(=O)c2ccc(C)c(C)c2)cc1OC	.	.	.	4.3	5.7	3.9
Cc1c(NC(=O)Nc2cc(F)c(F)cc2Cl)c(=O)n(-c2ccccc2)n1C	.	.	.	-1.7	-3.5	1.0
COc1cccc(CNc2nc3ccc(C)cc3n3cnnc23)c1	.	97.8*	-16.9	-5.0	-4.2	-1.3
Cc1cc(C)cc(-c2nnc(SCC(=O)c3ccc4c(c3)OCCO4)o2)c1	-1.0	-3.0	-10.9	5.4	-3.5	0.5
CCOC(=O)CNc1c(-c2ccccc2)nc2ccc(Cl)cn12	2.0	-14.9	17.7	12.7	0.4	2.2
CCc1nnc(NC(=O)c2cc(-c3ccccn3)nc3ccccc23)s1	1.0	16.1	24.1	-1.0	6.4	7.2
